Source: PubChem (The Scripps Research Institute Molecular Screening Center)
TEAD-YAP inh: TEAD-YAP interaction inhibition | HEK-TIYL cells, TEAD-Gal4/YAP UAS-luciferase luminescence | AID 1259422 | inhibition, % at 9.12 µM | 640,000 tested, 1.4% active; in the data active = inhibition above about 32%;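 also: 0% = median of test compound wells and 100% = reference inhibitor wells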
MITF primary: human MITF inhibition, primary screen; AlphaScreen MITF homodimerization, bead proximity signal; inhibition, % at 2.6 µM; 650,000 tested, 0.91% active; O75030; in the data active = inhibition above about 50%;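 also: 0% = vehicle wells with protein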
FBW7 activator: human FBW7 E3 ligase activation, primary screen; Q969H0; AlphaScreen FBW7–phospho-cyclin E peptide binding, activator screen; normalized activity (activation), % at 26.1 µM; 650,000 tested, 0.13% active; in the data active = normalized activity above about 1.9%;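 also: purified mutant Fbw7 with reduced substrate affinity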
Target sequence (Q969H0 whole entry, looked up): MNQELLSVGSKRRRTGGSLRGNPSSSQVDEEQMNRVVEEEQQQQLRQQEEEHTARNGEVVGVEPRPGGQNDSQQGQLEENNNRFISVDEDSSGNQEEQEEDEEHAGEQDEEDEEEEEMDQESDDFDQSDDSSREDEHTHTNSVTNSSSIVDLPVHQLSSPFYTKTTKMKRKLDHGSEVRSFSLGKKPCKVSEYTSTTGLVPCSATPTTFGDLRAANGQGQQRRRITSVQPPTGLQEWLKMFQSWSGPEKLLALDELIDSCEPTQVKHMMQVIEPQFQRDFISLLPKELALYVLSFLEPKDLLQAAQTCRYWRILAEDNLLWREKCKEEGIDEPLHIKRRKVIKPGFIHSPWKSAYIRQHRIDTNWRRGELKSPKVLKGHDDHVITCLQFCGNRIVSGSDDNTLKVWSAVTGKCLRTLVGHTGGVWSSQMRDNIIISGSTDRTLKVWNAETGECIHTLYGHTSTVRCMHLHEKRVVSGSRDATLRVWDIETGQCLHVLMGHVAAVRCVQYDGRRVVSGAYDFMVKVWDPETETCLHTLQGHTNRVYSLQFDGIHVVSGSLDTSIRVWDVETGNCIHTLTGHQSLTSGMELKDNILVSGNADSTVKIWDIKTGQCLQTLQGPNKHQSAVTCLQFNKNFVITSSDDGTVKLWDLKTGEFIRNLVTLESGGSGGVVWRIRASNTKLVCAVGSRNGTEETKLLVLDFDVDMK
GPR151 ag: human GPR151 activation; Q8TDV0; PathHunter beta-arrestin GPR151 cells, luminescence; activation, % at 11.2 µM; 650,000 tested, 1% active; AID 1508602; in the data active = activation above about 4.9%;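 also: 0% = median of compound wells and 100% = cells with positive control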
GPR151 confirm: confirmation of human GPR151 activators. 6,700 tested, under 10 active. AID 1508609. GPR151 PathHunter beta-arrestin cells, luminescence, 90 min; % of EA-reagent control over plate median. activation, % at 11.2 µM. shares compounds with GPR151 ag;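 active = mean percent activation across replicates above the confirmation screen cutoff of 4.91%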
GPR119 counter: counter-screen for GPR151 activators: effect on human GPR119 | shares compounds with GPR151 ag | GPR119 PathHunter beta-arrestin cells, luminescence, 90 min; 0 = compound-well median, 100 = enzyme-acceptor control | activation, % at 11.2 µM | 6,700 tested, 0.3% active;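 active = mean percent activation in the counterscreen above 29.09%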;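 also: counterscreen on off-target GPR119 to flag nonselective hits from the GPR151 activator screen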
Active calls of the source: *. Sampled rows, rich in hits. Any-hit rate of the full collection: about 3.4%.

`COCCCNC(=O)NC(CCC(C)C)c1c(-n2cccc2)sc2c1CCN(C)C2` (stereo not given) gave TEAD-YAP inh 10, MITF primary -2, FBW7 activator 0, GPR151 ag 8.2*, GPR151 confirm 0 and GPR119 counter -5.
Screening Cc1ccc(C)c(OCc2nc(-c3ccccc3Cl)no2)c1 returned TEAD-YAP inh -40, MITF primary -4, FBW7 activator 0 and GPR151 ag -1.
For NNC(=O)CCN1CCN(Cc2ccc3c(c2)OCO3)CC1 the results were TEAD-YAP inh -4, MITF primary -8, FBW7 activator 0, GPR151 ag 8.5*, GPR151 confirm 1 and GPR119 counter -8.
`COc1cc(S(=O)(=O)N2CCN(c3ccc(C)c(C)c3)CC2)ccc1F` gave TEAD-YAP inh -3, MITF primary -1, FBW7 activator 0, GPR151 ag 5.9*, GPR151 confirm 2 and GPR119 counter 3.
`COc1cc(Nc2nc(NCCCN3CCCC3=O)c3ncn(CCN4CCCC4=O)c3n2)cc(OC)c1OC` gave TEAD-YAP inh 0, MITF primary 4, FBW7 activator 0, GPR151 ag 6.5*, GPR151 confirm 0 and GPR119 counter -7.
O=C(O)C1CC(=O)N(CCN2CC(C(=O)O)CC2=O)C1 (stereo not given) was read as TEAD-YAP inh 3, MITF primary 12, FBW7 activator 0 and GPR151 ag 0.
`COc1ccc(/C(C)=N/Nc2ccc([N+](=O)[O-])cc2S(=O)(=O)N2CCOCC2)cc1` gave TEAD-YAP inh 0, MITF primary -5, FBW7 activator 0 and GPR151 ag 1.
`C=CCc1cc2c(C)cc(=O)oc2c(I)c1O` gave TEAD-YAP inh -15, MITF primary 14, FBW7 activator 0, GPR151 ag 7.1*, GPR151 confirm 1 and GPR119 counter 6.
CCOc1ccc2nc(NC(=O)c3cccs3)sc2c1 was read as TEAD-YAP inh 31, MITF primary -12, FBW7 activator 0 and GPR151 ag -9.
CN(CCc1ccccn1)C(=O)c1ccc(N2CC3CC(C2)c2cccc(=O)n2C3)c(NC(=O)c2cccs2)c1 (stereo not given) was read as TEAD-YAP inh 2, MITF primary 7, FBW7 activator 0, GPR151 ag 7.4*, GPR151 confirm -1 and GPR119 counter -3.
For O=C(CC(Sc1cccc2cccnc12)c1ccc(F)cc1)c1cccs1 (stereo not given) the results were TEAD-YAP inh 20, MITF primary 7, FBW7 activator -2 and GPR151 ag -1.
Screening Cc1cc(C(=O)Nc2ccc3ccccc3c2)oc1C returned TEAD-YAP inh -18, MITF primary 9, FBW7 activator 0 and GPR151 ag -2.
Cc1ccc(SC2CC(=O)N(c3ccccc3)C2=O)cc1 (stereo not given) was read as TEAD-YAP inh 1, MITF primary 5, FBW7 activator 0, GPR151 ag 5.0*, GPR151 confirm -1 and GPR119 counter -12.
`O=C(c1nn2c(C(F)(F)F)cc(-c3cccs3)nc2c1Cl)N1CCCCC1` gave TEAD-YAP inh -1, MITF primary 5, FBW7 activator 0, GPR151 ag 6.4*, GPR151 confirm 1 and GPR119 counter 13.
Screening Cc1ccc(-c2csc3nnc(SCC(=O)NC(N)=O)n23)cc1 returned TEAD-YAP inh 1, MITF primary 7, FBW7 activator 0, GPR151 ag 6.3*, GPR151 confirm 3 and GPR119 counter -3.
O=Cc1cn(CC(=O)NCCc2ccccc2)c2ccccc12 was read as TEAD-YAP inh 13, MITF primary -4, FBW7 activator 0, GPR151 ag 7.0*, GPR151 confirm -1 and GPR119 counter -8.
`Cc1ccnc(N2CCC(C(=O)Nc3ccc(Cl)cc3Cl)CC2)n1` gave TEAD-YAP inh 2, MITF primary 8, FBW7 activator 0 and GPR151 ag 1.
O=C(NC1CCCCC1)NC1CCN(Cc2nnnn2Cc2ccco2)CC1 was read as TEAD-YAP inh 0, MITF primary -13, FBW7 activator 0 and GPR151 ag -1.
`O=C(NCc1nnc2n1CCN(C/C(Cl)=C/c1ccccc1)CC2)c1cccc(F)c1` gave TEAD-YAP inh 2, MITF primary -4, FBW7 activator 0, GPR151 ag 9.2*, GPR151 confirm 1 and GPR119 counter 14.
`COc1cc(S(=O)(=O)N2CC(C)OC(C)C2)ccc1Cl` (stereo not given) gave TEAD-YAP inh -12, MITF primary -14, FBW7 activator 0, GPR151 ag 8.0*, GPR151 confirm -1 and GPR119 counter -16.
`CCC(=O)Nc1cccc(NC(=O)COc2ccc([N+](=O)[O-])cc2)c1` gave TEAD-YAP inh 3, MITF primary 8, FBW7 activator 0, GPR151 ag 12*, GPR151 confirm 0 and GPR119 counter -2.
CCn1c(C)cc(C=C2C(=O)c3ccccc3C2=O)c1C was read as TEAD-YAP inh 66*, MITF primary -4, FBW7 activator 0, GPR151 ag 8.2*, GPR151 confirm 0 and GPR119 counter -26.
Screening COc1ccc(CN2CCN(S(=O)(=O)c3ccc(Cl)cc3)CC2)c(OC)c1OC returned TEAD-YAP inh -4, MITF primary 5, FBW7 activator 0 and GPR151 ag 1.
`O=C1C(Cl)=C(NCCO)C(=O)N1c1ccc(Cl)cc1` gave TEAD-YAP inh 14, MITF primary 25, FBW7 activator 1, GPR151 ag 5.1*, GPR151 confirm 0 and GPR119 counter 4.
Screening CC1(C)CC(=O)C=C(NCC2NCCc3ccccc32)C1 (stereo not given) returned TEAD-YAP inh -4, MITF primary -6, FBW7 activator 0 and GPR151 ag 4.
For COC(=O)c1sc2ccccc2c1NC(=O)c1ccc(Oc2ccccc2)cc1 the results were TEAD-YAP inh 3, MITF primary -13, FBW7 activator 0, GPR151 ag 10*, GPR151 confirm 0 and GPR119 counter 0.
For COc1cccc(C(=O)Nc2c3c(nn2-c2ccc(Oc4ccccc4)cc2)CSC3)c1 the results were TEAD-YAP inh 6, MITF primary 8, FBW7 activator 1 and GPR151 ag -1.
Screening Cc1ccc(/C(N)=N/OC(=O)CCc2ccccc2)cc1 returned TEAD-YAP inh -23, MITF primary 9, FBW7 activator 0, GPR151 ag 5.0*, GPR151 confirm 0 and GPR119 counter -10.
`COc1ccc(/C(O)=C2/C(=O)C(=O)N(Cc3cccnc3)C2c2ccccc2F)cc1` (stereo not given) gave TEAD-YAP inh 5, MITF primary 7, FBW7 activator 0 and GPR151 ag -2.
